“And” between values parts separate entries of the source, which are not always exact repeats. Identical values can stand only once. The source made the active and inactive calls.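 How the source made its calls: active means growth inhibition above 50% at the single 2 µM test dose, taken to imply half-maximal potency below 2 µM; inactive means the rest.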

This assay is described as follows: antimalarial activity against Dd2 strain (AID 2302).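 Further: 0% = DMSO untreated growth and 100% = chloroquine plus artemisinin killed control.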 To be noted: P. falciparum Dd2 in RBCs, LDH growth readout, 72 h; at 2 µM; active compounds read high.
With `COc1ccc(CC(C)NCC(O)c2cccc(Cl)c2F)cc1` (configuration not stated), the growth inhibition is 59% (active).

As to `O=C(NC1CCC(CN2CCC(c3c[nH]c4ccccc34)CC2)CC1)c1cnn(-c2ccccc2)c1-c1ccccc1Cl` (configuration not stated), the growth inhibition is 11% (inactive).

Take `COc1ccc(OC)c([C@H](O)[C@@H](C)NCc2cc(Cl)ccc2O)c1`: the growth inhibition is 99% (active).

For the compound `OC1(CNCc2ccccc2)CCN(CCc2c[nH]c3ccc(F)cc23)CC1`, the growth inhibition is 4% (inactive).

As for `CNC(=O)c1ccc2[nH]cc(C3CCN(CC4CCC(NC(=O)/C=C/c5ccccc5Cl)CC4)CC3)c2c1` (configuration not stated), the growth inhibition was 19% (inactive).

As for `CC(Cc1ccc(SC(C)C)cc1)NCC(O)c1cccc(Cl)c1` (configuration not stated), the growth inhibition is 97% (active).

For `CS(=O)(=O)Nc1ccc2c(C3CCN(CC4CCN(C(=O)/C=C/c5ccc(Cl)c(Cl)c5)CC4)CC3)c[nH]c2c1`, the growth inhibition is 70% (active).

For the compound `COC(=O)/C=C/c1ccc(C[C@@H](C)NC[C@H](O)c2cccc(C(F)(F)F)c2)cc1`, the growth inhibition is 93% (active).

Consider `COCCNCc1cccc(-c2ccc(CN(C(=O)Nc3ccccc3)C3CCN(Cc4ccccc4)CC3)cc2)c1`, for which the growth inhibition is 45% (inactive).

`Cc1ccc(C[C@@H](C)NC[C@H](O)c2cccc(C(F)(F)F)c2)cc1`: the growth inhibition is 79% (active) and 97% (active).

Turning to `CC[C@H]1CN2CC[C@H]1C[C@H]2[C@H](O)c1cc(-c2cccc(C)c2)nc2ccc(OC)cc12`, the growth inhibition was 100% (active).

With `CC(C)NC(=O)Cn1cc(C2CCN(CC3CCN(C(=O)/C=C/c4ccc(Cl)c(Cl)c4)CC3)CC2)c2ccccc21`, the growth inhibition is 55% (active).

For the compound `Cc1ccc(C)c(N2CCN(Cc3ccccc3O)CC2)c1`, the growth inhibition was 90% (active).

On to `O=C(/C=C/c1ccc(Cl)c(Cl)c1)NCCCCCN1C2CCC1CC(c1c[nH]c3ccccc13)C2` (configuration not stated), for which the growth inhibition is 4% (inactive).

With `CC(Cc1ccc(SC(C)(C)C)cc1)NCC(O)c1cccc(Cl)c1` (configuration not stated), the growth inhibition was 99% (active).

On to `CC(C)CNCc1ccc(-c2cccc(CN(C(=O)Nc3ccccc3)C3CCN(Cc4ccccc4)CC3)c2)cc1`, for which the growth inhibition is 95% (active).

On to `C=C[C@H]1CN2CC[C@@H]1C[C@H]2[C@H](O)c1cc(-c2ccc(F)cc2)nc2ccc(OC)cc12`, for which the growth inhibition was 98% (active).

As to `Cc1cccc(C(=O)Nc2ccnc(N(C)C3CCN(CC(C)C)CC3)c2)c1`, the growth inhibition is 6% (inactive).

`Cc1ccccc1CNCC(O)c1cccc(C(F)(F)F)c1` (configuration not stated): the growth inhibition was 77% (active).

`CNCCN(C)C(=O)Oc1c(Cl)c(C)nc(C)c1-c1ccc(Oc2ccc(OC(F)(F)F)cc2)cc1`: the growth inhibition is 96% (active).

As for `O=C(/C=C/c1ccc(Cl)c(Cl)c1)NCCC1CCC(N2CCC(c3c[nH]c4ccc(O)cc34)CC2)CC1` (configuration not stated), the growth inhibition was 3% (inactive).

In the case of `CN(c1cc(NC(=O)c2cccs2)ccn1)C1CCN(Cc2ccccc2)CC1`, the growth inhibition is 87% (active).

`O=C(C=C1c2ccccc2-c2ccccc21)NC1CCC(CN2CCC(c3c[nH]c4ccccc34)CC2)CC1` (configuration not stated): the growth inhibition is 64% (active) and 67% (active).

On to `CC(=O)N(Cc1ccccc1-c1cccc(CNCc2ccc3c(c2)OCO3)c1)C1CCN(Cc2ccccc2)CC1`, for which the growth inhibition is 44% (inactive).

Turning to `CC(Cc1ccc(OCCOc2ccccc2)cc1)NCC(O)c1cccc(C(F)(F)F)c1` (configuration not stated), the growth inhibition is 76% (active).

As for `CC(=O)Nc1ccc2[nH]cc(C3CCN(CC4CCN(C(=O)/C=C/c5ccc(Cl)c(Cl)c5)CC4)CC3)c2c1`, the growth inhibition was 41% (inactive).

As for `CC(Cc1ccc(OCCCCOc2ccccc2)cc1)NCCCc1nc2ccccc2[nH]1` (configuration not stated), the growth inhibition is 67% (active).

`FC(F)(F)c1ccc(NC(=S)NC2CCC(CN3CCC(c4c[nH]c5ccccc45)CC3)CC2)cc1` (configuration not stated): the growth inhibition is 99% (active) and 100% (active).

Take `COc1cccc(O)c1CNCC(O)c1cccc(C(F)(F)F)c1` (configuration not stated): the growth inhibition is 96% (active).

`COc1ccc(CCNCc2ccc3nc(N)c(C)cc3c2)cc1`: the growth inhibition was 15% (inactive).

`Brc1cnc(NC2=NCCN2)c(Br)c1`: the growth inhibition is -1% (inactive).

As for `COc1ccc(C(=O)[C@H]2C[C@@H]2CN2CC=C(c3c[nH]c4ccccc34)CC2)cc1`, the growth inhibition is 89% (active).

For `Oc1ccc(CN2CCN(CCOC(c3ccc(F)cc3)c3ccc(F)cc3)CC2)cc1Cl`, the growth inhibition is 87% (active).

Take `Oc1cc2c(cc1CN1CCN(Cc3ccccc3)CC1)CCC2`: the growth inhibition is 92% (active).

Consider `CN(CC(=O)N1CCN(S(=O)(=O)c2cccc(Cl)c2)CC1CN1CCCC1)c1ccc(Cl)c(Cl)c1` (configuration not stated), for which the growth inhibition was 32% (inactive).

In the case of `O=C(/C=C/c1ccc(Cl)c(Cl)c1)N1CCC(CN2CCC(c3c[nH]c4cc(C(F)(F)F)ccc34)CC2)CC1`, the growth inhibition was 38% (inactive).

`COc1cc(C=CC(=O)N2CCC(CN3CCC(c4c[nH]c5ccccc45)CC3)CC2)ccc1O`: the growth inhibition is 25% (inactive).

The record behind these values is PubChem BioAssay.
